{
  "source": "PubChem BioAssay AID2782",
  "about": "(National Center for Advancing Translational Sciences (NCATS), 2010)",
  "note": "Results filed as inconclusive are left out. Values without a mark were called inactive. Calls of active or inactive are those of the source. Calls come from the whole dose curve; as a rule, active = well fitted inhibition curve with a large enough effect in the polarisation, with a control signal flat (not every such curve was filed as active); inconclusive = small, poorly fitted or top-dose-only effect, or effect the other way, or a change in a side signal; inactive = no such curve, though single readings can be large or run the other way; the % refers to the polarisation. % is set by controls: 0 for no effect and ±100 for the full control effect; potency is the fitted concentration of half-maximal effect.",
  "data": [
    {"experiment": "Confirmation of Inhibitors Targeting the Menin-MLL Interaction in MLL Related Leukemias: Competition With Texas Red Labeled MLL-derived Mutant Peptide", "settings": "fluorescence polarization, Texas Red MLL peptide displacement; series mostly up to 94.6 µM; FP change, negative = inhibition: at the top concentration", "procedure,_shortened": "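Hits from the primary screen were retested: compounds were incubated 1 hr at ambient with 200 nM menin, 50 nM Texas Red mutant peptide and 25 nM fluorescein wild-type peptide (Tris pH 7.5, BSA-supplemented buffer), then fluorescence polarization was read.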", "values": [
      {"smiles": "CCOc1cc(C(c2c(C)[nH][nH]c2=O)c2c(C)[nH][nH]c2=O)cc(Br)c1OC", "FP change, negative = inhibition": "-14.2% [at 288 µM]"},
      {"smiles": "O=[N+]([O-])c1ccc(S(=O)(=O)c2ccccc2)nc1", "FP change, negative = inhibition": "-18.6% [at 288 µM]"},
      {"smiles": "COC(=O)c1cc(CNC(=O)CCCSc2ccccc2)ccc1OC", "FP change, negative = inhibition": "19.6%"},
      {"smiles": "CCCCn1c(SCC(=O)NCc2ccc(OC)c(C(=O)O)c2)nc2cc(S(N)(=O)=O)ccc21", "FP change, negative = inhibition": "-17.1% [at 288 µM]"},
      {"smiles": "COc1ccc(OC)c(C(c2c(C)[nH][nH]c2=O)c2c(C)[nH][nH]c2=O)c1", "FP change, negative = inhibition": "-9.46% [at 288 µM]"},
      {"smiles": "O=C(CCN1CCN(c2ccc([N+](=O)[O-])cc2)CC1)c1ccc(Cl)cc1", "FP change, negative = inhibition": "-16.1% [at 288 µM]"},
      {"smiles": "O=[N+]([O-])CC(c1ccccc1)P(=O)(c1ccccc1)c1ccccc1", "note": "(stereo not drawn)", "FP change, negative = inhibition": "24.1%"},
      {"smiles": "CCN1C(=O)[C@@H]2C(C(=O)c3cnccn3)=NN[C@@H]2C1=O", "FP change, negative = inhibition": "-4.09%"},
      {"smiles": "O=C(O)CCC(=O)Nc1ccc(SSc2ccc(NC(=O)CCC(=O)O)cc2)cc1", "FP change, negative = inhibition": "0.124% [at 288 µM]"},
      {"smiles": "CN1[C@H](CC(=O)c2ccccc2)CCC[C@H]1C[C@@H](O)c1ccccc1", "FP change, negative = inhibition": "-6.85% [at 288 µM]"},
      {"smiles": "CNC[C@H](CC1CCCCC1)NC[C@H](Cc1ccccc1)NCCC12CC3CC(CC(C3)C1)C2", "Potency": "63.1 µM (active)"},
      {"smiles": "COc1ccc(NC(=O)N2CC[C@@]3(CCCN(C(=O)c4csnn4)C3)C2)cc1", "FP change, negative = inhibition": "17.4%"},
      {"smiles": "O=C(COC(=O)c1ccc(NS(=O)(=O)c2cccs2)cc1)Nc1nc2c(F)c(F)c(F)cc2s1", "Potency": "14.2 µM (active)"},
      {"smiles": "c1ccc2c(c1)nc(N1CCOCC1)c1c3ccccc3[nH]c21", "FP change, negative = inhibition": "41.2% [at 288 µM]"},
      {"smiles": "O=C(CN1C(=O)/C(=C/c2cccc(Br)c2)SC1=S)NC1=NCCS1", "Potency": "17.8 µM (active)"},
      {"smiles": "CC1(C)CN=C(N2CCN(c3ncnc4sc5c(c34)CCCC5)CC2)S1", "Potency": "14.2 µM (active)"},
      {"smiles": "CC(CC(=O)Nc1nc2ccccc2[nH]1)n1ccnc1", "note": "(stereo not drawn)", "FP change, negative = inhibition": "-14.1%"},
      {"smiles": "CN1C[C@@H]2C[C@H]1CN2c1cc2c(cc1F)c(=O)c(C(=O)O)cn2C1CC1", "FP change, negative = inhibition": "-15.4%"},
      {"smiles": "CC1CN(c2c3c(nc4ncnn24)CCCC3)CC(C)O1", "note": "(stereo not drawn)", "FP change, negative = inhibition": "-1.82%"},
      {"smiles": "NC(=O)c1cc2ccccc2o/c1=N/NC(=O)c1cccc(F)c1", "FP change, negative = inhibition": "-15.5%"},
      {"smiles": "CCn1cnc2c1c(=O)n(CC(=O)O)c(=O)n2Cc1ccccc1", "FP change, negative = inhibition": "-10.1% [at 288 µM]"},
      {"smiles": "CCOC(=O)Cn1cnc2scc(-c3ccc(C)c(C)c3)c2c1=O", "FP change, negative = inhibition": "-11.2%"},
      {"smiles": "COc1ccc(-c2csc(NC(=S)NC(=O)/C=C/c3ccc(C(C)C)cc3)n2)cc1OC", "Potency": "17.8 µM (active)"},
      {"smiles": "COc1cc(OC)c2ccc(=O)oc2c1C(CCN1CCOCC1)c1ccc(N(C)C)cc1", "note": "(stereo not drawn)", "FP change, negative = inhibition": "32.5%"},
      {"smiles": "CCCC(=O)Nc1cccc(NC(=O)c2ccc([N+](=O)[O-])cc2Cl)c1", "FP change, negative = inhibition": "-11.1% [at 288 µM]"},
      {"smiles": "O=C(Nc1nnc(-c2ccccc2SCc2ccccc2)s1)Nc1ccccc1F", "Potency": "22.4 µM (active)"},
      {"smiles": "CCC[n+]1c2ccccc2cc2ccccc21", "Potency": "31.7 µM (active)"},
      {"smiles": "Nc1cccc2c1C(=O)N(C(=O)c1ccco1)C2=O", "FP change, negative = inhibition": "-17.4%"},
      {"smiles": "COc1ccccc1N(CC1CO1)S(=O)(=O)c1ccccc1", "note": "(stereo not drawn)", "FP change, negative = inhibition": "6.9%"},
      {"smiles": "COc1cc(SC)ccc1C(=O)Nc1cccc(C2OCCCO2)c1", "FP change, negative = inhibition": "-15.2% [at 288 µM]"},
      {"smiles": "CC(c1cc2ccccc2s1)N(O)C(N)=O", "note": "(stereo not drawn)", "FP change, negative = inhibition": "1.99% [at 288 µM]"},
      {"smiles": "O=C(C1CCCN(Cc2cccc(Cl)c2)C1)N1CCCCC1", "note": "(stereo not drawn)", "FP change, negative = inhibition": "17.5%"},
      {"smiles": "COc1ccc(CN2CCN(C(C)C(=O)N(C)Cc3cccc(F)c3)CC2)cc1OC", "note": "(stereo not drawn)", "FP change, negative = inhibition": "23.5%"}
    ]}
  ]
}
